Bioassay records as filed in PubChem.
IL1B secr inh: blocks inflammasome-driven IL-1 beta release; hit rate 4.7% among 360,000; activity change, % at 57.5 µM; THP-1 LPS/ATP IL-1B secretion, AlphaLISA, 16 h; active compounds read low; in the data active = activity change below about -50%; inconclusive = mostly about -30% to -49%
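Secreted IL-1B measured by AlphaLISA bead assay after 16 h compound exposure of THP-1 cells; compounds (final up to 57.5 uM) added 1 h before LPS (250 ng/mL) and ATP (1.25 mM) stimulation; lower signal means less secretion.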
DT40 TDP1 no CPT: qHTS for Inhibitors of human tyrosyl-DNA phosphodiesterase 1 (TDP1): qHTS in cells in absence of CPT | DT40 Tdp1-/- hTDP1 cells, no CPT, ATP luminescence, 48 h | Potency, µM (top dose mostly 46.2 µM), most hits filed as inhibitors | hit rate 15% among 420,000; note: nearly all actives have a fitted effect of over 55% in size
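Growth kinetics read by CellTiter-Glo luminescence after ≥48 hr at 37 °C. Cells: DT40 Tdp1-/- stably carrying human TDP1, 400 per well, compound exposure in the absence of CPT (DMSO vehicle).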
HT1080-NT tox: kills 2HG-producing HT-1080-NT fibrosarcoma cells; AID 686970; Potency, µM (top dose mostly 46.1 µM), hits mostly cytotoxic; hit rate 1.6% among 360,000; HT-1080-NT fibrosarcoma viability, CellTiter-Glo ATP luminescence, 48 h;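 note: NT is the 2HG producing partner of a matched IDH1 knockdown line; nearly all actives have a fitted effect of over 55% in size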
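Toxicity toward the 2HG-producing NT line was scored as %Activity, normalised to DMSO and no-cell wells, from CellTiter-Glo luminescence after 48 hours' treatment.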
DT40 TDP1 CPT: growth inhibition of DT40 Tdp1-/-;hTDP1 cells with camptothecin (screen for TDP1 inhibitors); chicken DT40 Tdp1-/-;hTDP1 cells + 20 nM CPT, ATP luminescence, 48 h; Potency, µM (titrated, usually from 46.2 µM), most hits filed as inhibitors; hit rate 12% among 420,000; AID 686979; note: nearly all actives have a fitted effect of over 55% in size
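Cell growth measured by CellTiter-Glo luminescence after a minimum 48 h, 37 C compound exposure with 20 nM CPT in Tdp1-knockout DT40 cells stably expressing hTDP1, seeded 400/well; qHTS titration format.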
HT1080 IDH1KD tx: toxicity to HT-1080 IDH1 knockdown cells (counter line); HT-1080 IDH1 knockdown viability, ATP luminescence, 48 h; hit rate 2% among 360,000; Potency, µM (series often up to 46.1 µM), most hits filed as cytotoxic; AID 686971
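% activity derives from luminescence (CellTiter-Glo), normalised to DMSO and no-cell wells. HT-1080-IDH1KD cells, 750/well, had 48 h compound exposure at 37 °C.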
Hits are given with their value; 0 = inactive; ? = inconclusive; - = not tested or not shown; [ ] = dose if it differs, or a comment. Compounds with a hit are over-represented: about 19% of the library has one in this group of screens. Unless noted, calls come from the whole dose curve; as a rule, active = well fitted curve in the direction sought with a large enough effect; inconclusive = small, poorly fitted or top-dose-only effect, or another doubt; inactive = no such curve, though single readings can be large; an effect the other way counts as inactive or inconclusive.

SMILES | IL1B secr inh | DT40 TDP1 no CPT | HT1080-NT tox | DT40 TDP1 CPT | HT1080 IDH1KD tx
Cn1c(=O)c([N+](=O)[O-])c(NCc2ccccc2Cl)c2ccccc21 | -79 | ? | 0 | 0 | 0
CCOC(=O)C1=C(Nc2cccc(Cl)c2)OCC1=O | 0 | 0 | 0 | 0 | 0
COc1ccc(-c2cc(=O)n(-c3nc4ccccc4[nH]3)[nH]2)cc1 | 0 | 0 | 22µM | 35µM | ?
Cc1cccc(Nc2nc(N)c([N+](=O)[O-])c(NCc3ccccc3)n2)c1 | - | ? | ? | ? | 16.4µM
Cc1ccccc1CN(c1ccc(C(=O)Nc2ccccc2C(=O)NCc2ccco2)cc1)S(C)(=O)=O | 0 | ? | 0 | ? | ?
CC(C)c1cn(CC[C@@H]2CC[C@@H](NC(=O)C3CCCCC3)[C@@H](CO)O2)nn1 | 0 | 0 | 0 | 0 | 0
CCOc1ccc(-c2cc(NC(=O)Nc3ccc(Cl)cc3)c(C(=O)OC)s2)cc1 | - | 21µM | - | ? | -
Cc1ccn2c(CNCC3OCCc4ccccc43)c(C(=O)N3CCCCCC3)nc2c1 (stereo not given) | 0 | ? | 0 | ? | 0
Cc1ccc(NC(=O)Cc2ccc3c(c2)CCCC3)cc1C | ? | 0 | 0 | 0 | 0[9.24 µM]
O=C(NCc1cccnc1)c1cc(C2CCCCN2C(=O)CCCc2ccccc2)on1 (stereo not given) | 0 | ? | 0 | 29µM | 0
N#C/C(=C\c1ccc[nH]1)C(=O)Nc1ccccc1[N+](=O)[O-] | 0 | 0 | 0 | 0 | 0
COC(=O)c1ccc(/C(O)=C(\C#N)c2nc3ccccc3s2)cc1 | -77.4 | ? | 0 | ? | 0
CCCC[C@@H]1Cc2[nH][nH]c(=O)c2[C@@H](c2ccc(Cl)cc2)O1 | 0 | 0 | 0 | 0 | 0
COc1ccc2c(=O)c(-c3ccccc3)coc2c1 | 0 | ? | 0 | ? | 0
COc1ccccc1C(=O)c1cn(CC(=O)Nc2ccccc2F)c2nc(C)ccc2c1=O | - | 0 | - | 0 | -
CC1CC(C)CN(CCOCCSc2ccc(Cl)cc2)C1 (stereo not given) | ? | 16µM | ? | 21µM | ?
COc1ccc(N2CC(C(=O)OC(C)C(=O)c3ccccc3)CC2=O)cc1 (stereo not given) | 0 | 0 | 0 | 0 | 0
NC(Cc1ccc(C(F)(F)F)cc1)c1csc(NC(=O)Nc2ccccc2Cl)n1 (stereo not given) | -72 | 21µM | 15µM | ? | ?
CC1CCCN(CCCOc2ccccc2-c2ccccc2)C1 (stereo not given) | -82 | 23µM | ? | ? | ?
CC(NC(=O)C1CCN(Cc2ccc(Oc3ccccc3)cc2)CC1)c1cccc2ccccc12 (stereo not given) | 0 | 14.6µM | ? | 23.1µM | 10.3µM
O=c1c(O)cc(C2Oc3cc(O)cc(O)c3CC2O)cc2c(C3Oc4cc(O)cc(O)c4CC3O)cc(O)c(O)c12 (stereo not given) | - | 3.26µM | - | 4.61µM | -
O=C(Cc1cccc(C(F)(F)F)c1)Nc1ccccc1 | 0 | ? | 0 | ? | 0
CC(C)OCCCn1c(SCc2ccccc2Cl)nc2c(sc3ccccc32)c1=O | - | 0 | - | 0 | -
COCc1ccc(CN2CCCC(CO)(Cc3ccccc3C)C2)o1 (stereo not given) | 0 | ? | 0 | 0 | 0
C=CCN(C(=O)CSc1nc2c(sc3ccccc32)c(=O)n1CCN(CC)CC)c1ccccc1 | -80 | 16µM | ? | 18µM | ?
SMILES | IL1B secr inh | DT40 TDP1 no CPT | HT1080-NT tox | DT40 TDP1 CPT | HT1080 IDH1KD tx
CC(=O)Nc1ccc(SCCN2CC[C@@H](C)CCC2=O)cc1 | 0 | 0 | 0 | 0 | 0
Cc1cc(C)cc(NC(=O)NCc2c(-c3ccccc3)noc2C)c1 | 0 | 0 | 0 | 0 | 0
CCC(=O)Nc1ccc2nc(SCCOc3ccc(C)cc3OC)sc2c1 | - | 15µM | - | ? | -
CCn1c(-c2ccccc2F)nc2cc(C(=O)N3CCCC(CO)C3)cc(NC(C)=O)c21 (stereo not given) | - | 0 | - | 0 | -
CC(C)c1nnc(NC(=O)CCC(=O)NCc2ccc3c(c2)OCO3)s1 | 0 | 0 | 0 | 0 | 0
Cc1ccc(SCC(=O)OC(C)C(=O)NC2CCCCC2C)c(C)c1 (stereo not given) | 0 | 0 | 0 | 0 | 0
O=C(CSc1nnc2ccccn12)NNC(=O)c1cccc([N+](=O)[O-])c1 | 0 | 0 | 0 | 0 | 0
CN(C(=O)Cn1c(=O)oc2ccccc21)C1CCCCC1 | 0 | 0 | 0 | 0 | 0
NS(=O)(=O)c1ccc(Nc2nc(-c3ccc(F)cc3)cs2)cc1 | -88 | 21µM | ? | 18µM | 15µM
CN(C)S(=O)(=O)c1ccc(C(=O)Nc2ccn(C)n2)cc1 | 0 | 0 | 0 | 0 | 0
COc1ccccc1C1CC(c2ccc(Cl)cc2)Nc2nc(N)nn21 (stereo not given) | 0 | 16µM | ? | 10µM | 0
CCCCCCn1c(=O)n2n(c1=O)C[C@]1(OC(=O)NC3CCCC3)CN(S(=O)(=O)c3ccc(C)cc3)C[C@]1(O)C2 | 0 | 23µM | ? | ? | ?
CC(Sc1ncccn1)C(=O)N1CCc2ccccc21 (stereo not given) | 0 | 0 | 0 | 0 | 0
CCOC(=O)C1(C)CCCCCN1C(=O)c1ccc(C(=O)OC)cc1 (stereo not given) | 0 | ? | 0 | ? | 0
CCOc1ccc(N=C2Sc3nc4ccc(C)cc4cc3CN2CCOC)cc1 | 0 | ? | 0 | ? | 0
CCc1ccc(NCc2cccn2-c2nnc(N3CCCCCC3)s2)cc1 | - | 16µM | - | 21µM | -
CCc1nc2ccc(C(=O)NCCCN3CCCC3=O)cn2c1N(CC)CCN(C)C | 0 | 0 | 0 | 0 | 0
O=S(=O)(c1ccc(Oc2ncnc3scc(-c4ccccc4)c23)cc1)N1CCOCC1 | 0 | 18µM | 0 | 23µM | 0
CCc1cc(/C(Cc2ccccn2)=N\Nc2ccccc2)c(O)cc1O | -76 | 0 | 0 | ? | ?
COc1cc(OC)c2c(c1)OC(c1ccc(OC)c(OC)c1)C(O)C2=O (stereo not given) | 0 | ? | 0 | ? | 0
Cc1ccc(-c2cn3c(n2)sc2cc(C(=O)N4CCCCC4)ccc23)cc1 | - | 16µM | - | 0 | -
O=C(CC(=O)Nc1cccc(Cl)c1Cl)Nc1cccc(Cl)c1Cl | 0 | ? | 0 | 0 | 0
Cc1sc2ccccc2[n+]1CC(=O)c1ccccc1 | ? | 18µM | 0 | ? | 0
C=CCOc1ccccc1/C=N/NC(=O)c1ccc(Cl)cc1Cl | 0 | ? | 0 | 0 | 0
O=C(NCCN1CCN(c2ccccc2F)CC1)c1ccc2nc3ccccc3c(=O)n2c1 | 0 | ? | 0 | ? | 0
CCc1cccc(C)c1NC(=O)CN1CCN(S(=O)(=O)c2ccc(C(C)(C)C)cc2)CC1 | ? | 23µM | ? | 0 | 0
CC(C)(C)[C@H]1C=C(C(=O)NCc2nc3ccccc3[nH]2)O[C@@H](OCc2ccc(CO)cc2)C1 | 0 | ? | 0 | 21µM | 0
Cc1ccc(S(=O)(=O)N2CC(O)C[C@H]2C(=O)OCC(=O)N2CCN(c3ccc(F)cc3)CC2)cc1C (stereo not given in full) | 0 | 4.1µM | 0 | 10µM | 0
